# Measured values: PubChem BioAssay AID1259417 (TB Discovery Research, Infectious Disease Research Institute, 2018)
# The whole screen tested about 1,100 compounds, of which about 760 (69%) were called active. No rule for the calls is given here. The set was probably picked from earlier hits. The list shows a part of the results.
# Experiment: M. tuberculosis growth inhibition, HTS (AID 1259417);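 also: bacteria grown with compound for 5 days at 37 °C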
# Conditions: stronger effect = higher value, concentration not given here
# [1] = M. tuberculosis DsRed fluorescence growth inhibition
# [2] = M. tuberculosis growth inhibition
Compound,inhibition [1],inhibition [2] [%]
CC(C)(C)c1cnc(NC(=O)c2ccccc2O)s1,71.4% (active),28.1
Cc1cccc2sc(NNC(=O)c3cc4ccccc4oc3=O)nc12,47.1% (active),89
CCOC(=O)c1cc(-c2csc(COc3ccccc3Cl)n2)on1,98.1% (active),98.8
COc1ccc(OC)c(NC(=O)c2cc3cc(Cl)ccc3oc2=O)c1,12.1% (inactive),21.1
COc1ccc(OC(C)C(=O)Nc2ccc(Cl)cc2C)cc1 (stereo not drawn),1.5% (inactive),-1.86
CCOC(=O)COc1ccc2c(=O)c(-c3ccccc3OC)coc2c1,10.9% (inactive),27
O=C(Oc1ccccc1)c1ccc(S(=O)(=O)N2CCCCC2)cc1,12% (active),46.3
Oc1ccc(-c2nc3cc4ccccc4cc3nc2-c2ccccc2)cc1,19.6% (active),37.8
O=C(Cc1ccc(F)cc1)Nc1ccc(Cl)c(C(F)(F)F)c1,50.9% (active),31.5
Cc1cc(Nc2ccc(C)c(Cl)c2)n2ncc(-c3ccccc3)c2n1,-7.72% (inactive),1.18
Cc1[nH]c2ccccc2c1SCCNC(=O)c1cc2ccccc2oc1=O,5.93% (inactive),16.9
CCOC(=O)COc1cc(OCC(=O)OCC)c2c(=O)cc(-c3ccccc3)oc2c1,63.7% (active),71.2
Cc1ccc2c(c1)c(-c1ccccc1)c(-c1ccccc1)n2CC(O)CN1CCN(CCO)CC1 (stereo not drawn),23.8% (inactive),13.1
COC(=O)CSc1ccc(C#N)c(SCC(=O)OC)c1,-1.74% (active),42.7
Cc1cccc(Nc2nnc(SCC(=O)Nc3cccnc3Cl)s2)c1,3% (inactive),14.2
COc1ccc(C(=O)Oc2ccc(C(=O)OCc3ccccc3)cc2)cc1OC,3.52% (inactive),-20.9
CCOC(=O)C(/C=C(\C#N)C(=O)OCC)=C(/N)N1CCN(c2ccc(Cl)cc2)CC1,46% (active),46.9
COC(=O)COc1ccc2c(=O)c(-c3ccc(Cl)cc3)coc2c1,78.7% (active),94.8
O=C(Nc1ncc(Cc2cccc(C(F)(F)F)c2)s1)c1cccs1,24.1% (inactive),23.5
CO[C@H]1C=CO[C@@]2(C)Oc3c(C)c(O)c4c(O)c(c5c(c4c3C2=O)=NC2(CCN(CC(C)C)CC2)N=5)NC(=O)C(C)=CC=C[C@H](C)[C@H](O)[C@@H](C)[C@@H](O)[C@@H](C)[C@H](OC(C)=O)[C@@H]1C,100% (active),101
COC(=O)COc1ccc2c(=O)c(-c3ccccc3OC)coc2c1,16.1% (active),38.3
N#Cc1c(SCC(N)=O)nsc1SCc1ccccc1Cl,20.8% (active),61.7

Compound,inhibition [1],inhibition [2] [%]
CN(C)c1ccc(Nc2nc(-c3ccc(O)cc3O)cs2)cc1,36% (active),10.8
Cn1nc([N+](=O)[O-])nc1Sc1ncnn1-c1ccccc1,97.1% (active),95
Cc1ccc(S/C=C\C(=O)c2ccccc2)cc1,36.8% (active),37.6
O=S(=O)(Nc1cc(Sc2cccc3cccnc23)c(O)c2ccccc12)c1ccccc1,3.26% (active),44.3
CCOc1ccc2ccccc2c1C(=O)Nc1sc(C)c(C)c1C(N)=O,9.82% (inactive),9.7
Cc1ccc(NC(=O)CC2COc3ccccc3O2)cc1Cl (stereo not drawn),2.96% (inactive),-10.1
O=C(Nc1ccc(S(=O)(=O)N2CCC(c3nc4ccccc4[nH]3)CC2)cc1)c1cccc(Cl)c1,0.997% (inactive),-16
c1ccc(Nc2nc(-c3ccccn3)cs2)cc1,88.2% (active),91.8
O=C(Nc1cccc(Br)c1)c1ccc(-c2ccc(Cl)cc2)o1,8.23% (inactive),21
Cc1ccc(-c2ccc(OCC(=O)OCc3ccccc3)cc2)cc1,53.2% (active),82.9
COc1ccc(C2CC(c3c(-c4ccccc4)c4cc(Br)ccc4[nH]c3=O)=NN2C(=O)c2ccccc2)cc1 (stereo not drawn),9.47% (inactive),8.15
O=C(NCc1ccco1)c1cnn2c1NC(c1ccc(Br)cc1)CC2C(F)(F)F (stereo not drawn),38.9% (active),15.1
O=C(Nc1nnc(-c2ccc(Br)cc2)o1)c1ccc(Cl)s1,32.9% (active),79.2
CC(NC(=O)c1ccc([N+](=O)[O-])o1)C12CC3CC(CC(C3)C1)C2 (stereo not drawn),70% (active),75.5
CC(=O)N1CCN(c2cc3c(cc2F)c(=O)c(C(=O)O)cn3C2CC2)CC1,97.5% (active),97.7
CCn1c(NCc2c(O)ccc3ccccc23)nc2ccccc21,77.8% (active),89
FC(F)(F)c1cccc(-n2cc(-c3ccccc3)c3c(NCc4cccnc4)ncnc32)c1,4.11% (inactive),-14
CCN(CC)c1ccc(NC(=O)c2cnccn2)cc1,92.1% (active),96.5
CCOC(=O)COc1ccc2c(=O)c(-c3ccccc3)coc2c1,96% (active),97
CCOC(=O)C1=C(C)N(c2ccc(Br)cc2)C(=O)C1,6.73% (inactive),8.65
CC(C)C(=O)Nc1nnc(-c2ccccc2)o1,1.9% (inactive),2.21
CSc1ncc(C(=O)Nc2cccc(C(F)(F)F)c2)cn1,12.9% (inactive),15.6
